# Compounds with a hit are over-represented: about 7.3% of the library has one in this group of screens.
# Tau fibril FP = inhibitors of human tau fibril formation | K18 P301L tau heparin fibrillization, Alexa594 FP, 6 h | Potency, µM (series often up to 57.7 µM), for inactives: at the highest dose activity, negative = inhibition, hits mostly inhibitors | 280,000 tested, 0.39% active | AID 1468; further: nearly all actives have a fitted effect of over 55% in size
# Target sequence (P10636 561-689 P618L limits assumed): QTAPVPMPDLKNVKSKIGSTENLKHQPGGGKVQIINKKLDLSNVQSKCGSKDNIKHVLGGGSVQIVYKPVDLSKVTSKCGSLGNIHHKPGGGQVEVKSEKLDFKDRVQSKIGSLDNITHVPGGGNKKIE
#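 FP of Alexa 594-tau after heparin (20 uM) induction. Substrate: human K18 P301L, 15 uM unlabeled, 0.24 uM labeled. Buffer 100 mM sodium acetate pH 7. 6 hr, 37 C.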
# Tau ThT inhib = inhibitors of human tau fibril formation, thioflavin T binding | recombinant tau K18 P301L, heparin-induced fibrillization, ThT fluorescence | Potency, µM (series often up to 57.4 µM), for the others: at the highest dose activity, negative = inhibition, actives largely listed as inhibitors | 270,000 tested, 2.1% active | P10636; further: nearly all actives have a fitted effect of over 55% in size
#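 Tau K18 P301L fragment (15 uM unlabeled plus 0.24 uM Alexa 594-labeled) in 100 mM sodium acetate pH 7 with compound, fibrillization induced by 20 uM heparin for 6 hr at 37 C. Thioflavin T (30 uM) added, fluorescence read after 1 hr (ex 450, em 510 nm).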
# RORg inh = inhibitors of mouse ROR gamma transcriptional activity; Potency, µM (titrated, usually from 53.6 µM), without a hit: at the highest dose activity change, negative = inhibition, most hits filed as inhibitors; Drosophila S2 Gal4-RORgamma UAS-luciferase reporter, 20 h; 310,000 tested, 5.4% active; P51450; further: nearly all actives have a fitted effect of over 60% in size
# Target sequence (P51450 whole entry, looked up, the tested form may be a part): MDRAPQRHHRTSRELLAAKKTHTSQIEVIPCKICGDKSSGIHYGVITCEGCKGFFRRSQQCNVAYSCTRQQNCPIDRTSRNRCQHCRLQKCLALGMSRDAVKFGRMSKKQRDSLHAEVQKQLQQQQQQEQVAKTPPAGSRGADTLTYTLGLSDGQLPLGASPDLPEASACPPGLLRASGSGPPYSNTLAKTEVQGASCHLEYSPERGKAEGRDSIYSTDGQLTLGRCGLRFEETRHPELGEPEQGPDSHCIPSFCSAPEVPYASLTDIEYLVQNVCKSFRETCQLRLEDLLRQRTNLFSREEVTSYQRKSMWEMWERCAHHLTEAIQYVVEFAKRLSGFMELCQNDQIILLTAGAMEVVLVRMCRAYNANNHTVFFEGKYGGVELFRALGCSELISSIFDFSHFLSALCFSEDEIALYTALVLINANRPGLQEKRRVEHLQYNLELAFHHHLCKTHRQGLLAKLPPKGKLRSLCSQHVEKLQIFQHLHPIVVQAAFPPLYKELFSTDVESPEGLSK
#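 Compounds are pin-transferred onto Drosophila Schneider cells expressing a copper-inducible Gal4–ROR gamma transactivation domain fusion. After 1 hr, copper sulfate is added to 700 uM final; luciferase is read 20 hr later.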
# Tau fluor counter = counter-screen for tau fibril formation inhibitors; tau K18 P301L Alexa594 fluorescence, heparin fibrillization; Potency, µM (top dose mostly 57.7 µM), for inactives: at the highest dose activity change, negative = decrease; 280,000 tested, 0.93% active; further: nearly all actives have a fitted effect of over 55% in size
#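 Human tau K18 P301L (15 uM unlabeled, 0.24 uM Alexa 594-labeled) in 100 mM sodium acetate pH 7 with 20 uM heparin, 6 hr at 37 C. ThT 30 uM added, 1 hr ambient; Alexa 594 FP and total fluorescence read at 555/632 nm.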
# Gal4-VP16 FLuc = Gal4-VP16 reporter inhibition counter-screen | Drosophila S2 Gal4-VP16 UAS-luciferase, luminescence, 20 h | Potency, µM (top dose mostly 53.6 µM), inactives show top-dose activity, negative = inhibition, hits mostly inhibitors | 310,000 tested, 3.5% active;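 further: Gal4-VP16 expression switched on by copper sulfate through the metallothionein promoter; nearly all actives have a fitted effect of over 50% in size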
# * marks the source's active call; other numbers are inactive results; ? = inconclusive; nt = no result shown; [ ] = dose if it differs, or a comment. The call rests on the fitted dose curve; in most records, active means well fitted curve in the direction sought with a large enough effect; inconclusive means small, poorly fitted or top-dose-only effect, or another doubt; inactive means no such curve, though single readings can be large; an effect the other way counts as inactive or inconclusive. On the % scale 0 is the no-effect control and ±100 the full control effect; potency means the concentration at half of the fitted maximal effect.
SMILES,Tau fibril FP,Tau ThT inhib,RORg inh,Tau fluor counter,Gal4-VP16 FLuc
Nc1nc(CN2CCN(c3ccccc3)CC2)nc(N2CCCc3ccccc32)n1,0%,?,-27%,-10%,-12%
CCNC(=S)N1CCN(c2nc(-c3cccc(OC)c3)cs2)CC1,nt,nt,14%,nt,?
CCOC(=O)c1cccc(Nc2ccc3cc(S(=O)(=O)N4CCCCC4)ccc3n2)c1,?,?,nt,11µM*[quencher],nt
Cc1ccc(NC(=O)C(c2ccccc2)N(C)C)cc1Cl (centres undefined),0%,-2%,18µM*,-5%,?
COc1ccc(C(=O)NC(=S)Nc2ccc(CN3CCCCC3)cc2)cc1Cl,0%,-12%,20µM*,-15%,?
CC1CCn2c(nc3cc(C(=O)NCc4ccccc4)ccc32)C1 (centres undefined),1%,4%,nt,2%,nt
Cc1ccc(/C=C/C(=O)N2CCc3ccccc3C2)cc1,0%,?,18µM*,-20%,?
CCOC(=O)N1CCC(NC(=O)c2c(C)nn(-c3cccc(C)c3)c2-n2cccc2)CC1,4%,-7%,nt,-2%,nt
CC(C)N(Cc1nc(-c2ccc3c(c2)OCO3)no1)Cc1nccn1C,2%,0%,14µM*,3%,-8%
Cc1c(Cl)cccc1NC(=S)NCc1cccn1C,1%,0%,4.5µM*,-2%,18µM*
COc1ccc(Cl)cc1-c1csc(N)n1,10%,-17%,21%,-10%,3%
COc1ccc(N(CC(=O)Nc2ccccc2OC)S(=O)(=O)c2ccc(NC(C)=O)cc2)cc1,nt,nt,40%,nt,0%
O=C(/C=C/c1ccccc1)NC(=S)Nc1ccccc1C(=O)NC1CCCCC1,3%,-10%,11µM*,-3%,?
CCc1ccc(NC(=O)N2CC(C)Oc3ccc(C)cc32)cc1 (centres undefined),-4%,3%,nt,2.5µM*[quencher],nt
CCc1nn(CC(=O)N2CC(C)CC(C)C2)c(=O)c2cccn12 (centres undefined),nt,nt,-14%,nt,4%
Nc1nc2c(nc(Br)n2C2O[C@H]3COP(=O)(O)O[C@@H]3C2O)c(=O)[nH]1 (some centres undefined),3%,?,nt,-4%,nt
COc1cc(/C=N/NC(=S)NCC2CCCO2)cc(OC)c1OC (centres undefined),7%,-7%,4.5µM*,-4%,16µM*
CCn1cc(C(=O)N[C@@H](CCSC)C(=O)NC(C)(C)CO)c(=O)c2cc3c(cc21)OCO3,nt,nt,-4%,nt,-2%
Cc1c(C(=O)NN2CCCCC2)nn(-c2ccc(Cl)cc2Cl)c1-c1ccc(Cl)cc1,nt,nt,24%[10 µM],nt,-13%
O=C(CC1S/C(=N/N=C/C=C/c2ccccc2)NC1=O)Nc1ccc(Cl)c(Cl)c1 (centres undefined),?,-8%,5.6µM*,-29%,7.9µM*
Cc1ccc(S(=O)(=O)N(CC(=O)Nc2ccc3c(c2)OCO3)c2ccc(C)c(Cl)c2)cc1,0%,4%,nt,?,nt
CCOc1ccc(N(CC(=O)NC2CC3CCC2C3)S(=O)(=O)c2ccc(C)cc2)cc1 (centres undefined),nt,nt,0%,nt,-4%
COc1cc(Cl)c(C)cc1NC(=O)CC(c1ccc(F)cc1)N1Cc2ccccc2C1=O (centres undefined),2%,6%,nt,-12%,nt
COc1ccc(-c2cc3nc(C)n(N)c(=O)c3s2)cc1,1%,nt,1.8µM*,-7%,1.3µM*
Cc1[nH]c2ccccc2c1N=Nc1cccc(C(=O)O)c1,12%,7.9µM*,-10%,-23%,-23%
SMILES,Tau fibril FP,Tau ThT inhib,RORg inh,Tau fluor counter,Gal4-VP16 FLuc
CC(=O)N(Cc1ccc(F)cc1)Cc1nc2ccccc2c(=O)[nH]1,0%,-1%,16µM*,-4%,?
COc1ccc(NC2=NCC(Cc3ccc(Br)cc3)S2)cc1 (centres undefined),2%,4%,?,7%,3.5µM*
Cc1ccc(C2=Nc3ccccc3N=C(c3ccc(F)cc3)C2)c(O)c1,-3%,4%,nt,-8%,nt
c1ccc(N(c2ccccc2)c2nc(N3CCOCC3)nc(N3CCOCC3)n2)cc1,5%,-11%,2%,3%,-7%
CC1=C(C(=O)Nc2cccnc2)C(c2cccc(O)c2)n2nc(SCc3ccccc3)nc2N1 (centres undefined),-5%,7%,nt,4%,nt
CCC(=O)c1cn(CC(=O)Nc2cccc(C)c2)c2ccccc12,nt,nt,-28%,nt,-4%
COc1cccc(NC(=O)CCc2nnc3n(CC(C)C)c(=O)c4ccccc4n23)c1,-2%,1%,nt,-7%,nt
C=CCOc1ccc(CC(=O)O)cc1Cl,-3%,-1%,-5%,2%,-5%
CC1(C(=O)NC(=S)N(CCC#N)c2ccccc2)CC1(Cl)Cl (centres undefined),-7%,-3%,13µM*,-9%,?
Fc1ccc(/C=N/NC(=S)Nc2ccc(Cl)cc2)cc1F,-11%,-15%,0.71µM*,-18%,1.4µM*
O=C(Cc1ccccc1)Nc1ccccc1C(=O)Nc1ccccc1,-8%,6%,?,3%,2%
O=C(NNC(=O)c1cc(-c2ccccc2)nc2ccccc12)Nc1cccc(Cl)c1,?,?,31%,?,0%
CCOC(=O)c1sc(NNC(=O)c2ccc(C)cc2)nc1C,14%,-8%,0.79µM*,-10%,?
S=C(NCc1cccs1)Nc1cccc(Cl)c1Cl,-8%,-6%,10µM*,-26%,8.9µM*
CC(C)CC(=O)NC(=S)NCCc1ccccc1,1%,-9%,1.8µM*,-6%,7.9µM*
Cc1ccc(NC(=O)Cn2cc(C(=O)C3CC3)c3ccccc32)cc1C,-17%,7%,nt,2%,nt
Oc1[nH]c2ccccc2c1N=NC(=S)NCC1CCCO1 (centres undefined),2%,0%,-13%,0%,-10%
Cc1nn(Cc2ccccc2Cl)c2sc(C(=O)Nc3nccs3)cc12,?,13%,10µM*,-29%,?
O=C(/C=C/c1ccccc1Cl)Nc1cccc(S(=O)(=O)NC2=NCCCCC2)c1,?,1%,?,14µM*[quencher],-11%
COc1ccc(CNC(=O)/C(C)=C\C(=O)O)cc1,2%,-15%,5.6µM*,-2%,10µM*
Cc1ccc(N2C(=O)C(Cl)=C(N3CCN(C)CC3)C2=O)c(C)c1,25µM*,14µM*,25%,?,-23%

# Screening results (PubChem)
